CHX counter = Cycloheximide Counterscreen for Small Molecule Inhibitors of Shiga Toxin; cell reporter, cycloheximide protein synthesis inhibition counterscreen; max response, %; 300,000 compounds, 12% hits; in the data active = max response mostly above about 13%, no sharp cut-off; inactive = mostly below about 14%; note: read at 38.3 µM for the half of the compounds with a filed dose; 0% is about no effect
LmPK inhibitor = qHTS Assay for Inhibitors of Leishmania Mexicana Pyruvate Kinase (LmPK); Q27686; purified LmPK, Kinase-Glo ATP luminescence, 1 h; Potency, µM (highest dose often 57.5 µM), for inactives: top-dose activity change, negative = inhibition, usual class: inhibitors; 290,000 compounds, 0.37% hits; AID 1721, 2009; note: potency is the fitted concentration of half-maximal effect; % is set by controls: 0 for no effect and ±100 for the full control effect
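0.1 nM LmPK, 0.5 mM PEP, 0.1 mM ADP; 50 mM imidazole pH 7.2, 7 mM MgCl2, 50 mM KCl; 1 h RT. Kinase-Glo luminescence readout, normalized to no-enzyme (full inhibition) and uninhibited wells.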
TbPYK inhibitor = qHTS of Trypanosoma Brucei Inhibitors; Potency, µM (series often up to 76.8 µM), for the others: top-dose activity, negative = inhibition, most hits filed as inhibitors; TbPYK enzyme, Kinase-Glo Plus ATP luminescence, 45 min; 410,000 compounds, 0.12% hits; AID 624173, 2012; note: potency is the fitted concentration of half-maximal effect; % is set by controls: 0 for no effect and ±100 for the full control effect; nearly all actives have a fitted effect of over 50% in size
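Luminescent Kinase-Glo Plus end-point after 45 min room-temperature reaction of T. brucei pyruvate kinase started with 130 uM ADP (final). Buffer TEA 50 mM pH 7.2 with KCl, MgCl2, BSA, Tween-20; titration-based qHTS with fitted concentration-effect curves.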
Shiga inhibitor = A qHTS for Small Molecule Inhibitors of Shiga Toxin; Vero cells, Shiga toxin protein synthesis inhibition reporter; inhibition, % at 38.7 µM; 290,000 compounds, 9.2% hits; AID 2315, 2010; in the data active = inhibition mostly above about 28%, no sharp cut-off; inactive = mostly below about 43%; note: 0% is about no effect
FBPA Giardia inh = qHTS Assay for Inhibitors of Fructose-1,6-bisphosphate Aldolase from Giardia Lamblia; A8B2U2; 290,000 compounds, 0.71% hits; purified Giardia FBPA; AID 2451, 2010; Potency, µM (doses to about 59.6 µM), without a hit: top-dose activity, negative = inhibition, hits mostly inhibitors; note: potency is the fitted concentration of half-maximal effect; % is set by controls: 0 for no effect and ±100 for the full control effect; nearly all actives have a fitted effect of over 55% in size
Target sequence (A8B2U2 whole entry, looked up): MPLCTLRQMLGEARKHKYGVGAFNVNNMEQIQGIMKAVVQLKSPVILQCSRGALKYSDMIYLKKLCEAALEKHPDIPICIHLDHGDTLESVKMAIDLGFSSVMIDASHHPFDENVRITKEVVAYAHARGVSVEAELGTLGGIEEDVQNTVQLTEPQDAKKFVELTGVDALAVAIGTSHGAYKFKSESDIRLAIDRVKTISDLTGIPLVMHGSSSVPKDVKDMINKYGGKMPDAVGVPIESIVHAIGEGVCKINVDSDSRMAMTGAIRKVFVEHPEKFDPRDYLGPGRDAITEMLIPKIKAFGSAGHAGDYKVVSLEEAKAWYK
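40 nM FBPA preincubated 10 min at RT with compound (up to 57.5 uM final), then substrate plus GAPDH/TPI/NAD/arsenate coupling and diaphorase/resazurin added. Fluorescence read after 20 min at RT, 525/598 nm.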
Sm TGR inh = qHTS Assay for the Inhibitors of Schistosoma Mansoni Peroxiredoxins. Schistosoma mansoni thioredoxin glutathione reductase (TGR), Q962Y6. purified TGR, DTNB reduction, TNB absorbance 405 nm. Potency, µM (top dose mostly 114 µM), for the others: at the top dose activity change, negative = inhibition, usual class: inhibitors. 360,000 compounds, 3% hits. AID 485364, 2010; note: potency is the fitted concentration of half-maximal effect; % is set by controls: 0 for no effect and ±100 for the full control effect; nearly all actives have a fitted effect of over 60% in size
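Kinetic colorimetric format: TGR-catalysed, NADPH-driven DTNB reduction monitored via TNB absorbance. Enzyme dispensed at 20 nM; compound exposure 15 min at room temperature before reaction start.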
* marks the source's active call; other numbers are inactive results; ? = inconclusive; . = not tested or not shown; [ ] = another dose, or the depositor's remark. Shown is part of a subset that was picked to be rich in hits. Unless noted, calls come from the whole dose curve; as a rule, active = well fitted curve in the direction sought with a large enough effect; inconclusive = small, poorly fitted or top-dose-only effect, or another doubt; inactive = no such curve, though single readings can be large; an effect the other way counts as inactive or inconclusive.

SMILES | CHX counter | LmPK inhibitor | TbPYK inhibitor | Shiga inhibitor | FBPA Giardia inh | Sm TGR inh
CC1(C(=O)NCc2cccs2)CCN1C(=O)Cc1ccc(Cl)cc1Cl (configuration not stated) | . | . | -3% | . | . | .
CCOc1ccccc1N(C(C)=O)S(=O)(=O)c1ccc(Cl)cc1 | 0 | 1% | -6% | -8 | -1% | 0%
COc1cc(NC(=O)CSc2nc3nc(C)c(Cc4ccc(C)cc4)c(C)n3n2)cc(OC)c1 | . | . | 1% | . | . | 0%
c1cncc(-c2noc(C34CC5CC(CC(C5)C3)C4)n2)c1 | 22* | -6% | 3% | 36* | 4% | 1%
Cc1cc(/C=N/NC(=O)c2nn(C)cc2Cl)c(C)n1-c1cccc(Br)c1 | 18* | -1% | -1% | 20 | -5% | -1%
CC[C@H](C)[C@H](NC(=O)[C@H](CCC(=O)O)NC(=O)[C@H](CC(N)=O)NC(=O)[C@@H](N)[C@@H](C)O)C(=O)N[C@H](C(=O)N[C@@H](CCC(=O)O)C(=O)N[C@@H](CCC(=O)O)C(=O)N[C@@H](CCC(N)=O)C(=O)N[C@@H](Cc1ccc(O)cc1)C(=O)N[C@H](C(=O)N1CCC[C@H]1C(=O)N[C@@H](CCC(N)=O)C(=O)N[C@@H](CO)C(=O)N[C@@H](CC(C)C)C(=O)N[C@@H](C)C(=O)N[C@H](C(=O)N[C@@H](CC(C)C)C(=O)N[C@@H](CCC(=O)O)C(=O)N[C@@H](CO)C(=O)N[C@H](C(=O)N[C@@H](Cc1ccccc1)C(=O)N[C@@H](CCC(N)=O)C(=O)N[C@@H](CCC(=O)O)C(=O)N[C@@H](CC(C)C)C(=O)NCC(=O)N[C@@H](CCCCN)C(=O)N[C@@H](CC(C)C)C(=O)N[C@H](C(=O)NCC(=O)N1CCC[C@H]1C(=O)N[C@@H](CC(N)=O)C(=O)N[C@@H](CO)C(=O)N[C@@H](CCC(N)=O)C(=O)O)[C@@H](C)O)C(C)C)[C@@H](C)O)[C@@H](C)O)C(C)C | -3 | . | . | -7 | 0% | .
CCOC(=O)Cc1csc(NC(=O)c2ccncc2)n1 | -4 | -3% | -15% | 7 | 0% | 6%
COc1ccc(C(=O)N(c2ccc(OC)cc2)S(=O)(=O)c2cccs2)cc1 | 2 | 8% | 2% | 11 | -1% | -1%
CCC(CC)C(=O)Nc1nnc(SCc2cc(=O)n3cccc(C)c3n2)s1 | . | . | 0% | . | . | -1%
Cc1ccc(NS(=O)(=O)c2ccc(C(=O)Nc3nncs3)cc2)cc1 | . | . | -10% | . | . | .
O=C(c1cnn(-c2ccccc2)c1)c1cc(Br)ccc1O | . | . | 3% | . | . | -21%
C(=N\NC1=Nc2cccc3cccc1c23)/c1cccnc1 | 40* | 4% | 4% | 72* | ? | -9%
CSCCC(=O)N1CCC(n2nccc2NC(=O)c2ccc3c(c2)OCO3)CC1 | 54* | -13% | -1% | 65* | . | 0%
CC(=O)c1ccc(NS(=O)(=O)c2ccc(N/C=C/C(=O)c3ccc(F)cc3)cc2)cc1 | 53* | 4% | -14% | 81* | -2% | 0%
CCCOc1ccc(N2C(=O)CC(N(Cc3ccc(OC)cc3)C(=S)Nc3ccccc3)C2=O)cc1 (configuration not stated) | 25* | 4% | 1% | 30 | -3% | 7%
CC(=O)Nc1ccc(-c2cn3ccsc3n2)cc1 | 30* | -18% | 4% | 62* | 0% | -3%
O=C1C2C3C=CC(C3=C(c3ccccc3)c3ccccc3)C2C(=O)N1CCO (configuration not stated) | -6 | 9% | -8% | -21 | -1% | 8%
COc1ccc(-c2cn(-c3ccccc3)c(=S)[nH]2)cc1OC | 25* | -13% | ? | 75* | 8% | -35%
CCOc1ccc(/C=C2/C(=O)N(c3ccc(OC)cc3)C(=S)N2CC(=O)OC)cc1OCC | 30* | 4% | 0% | 12* | -4% | -6%
O=c1[nH]c2cc3c(cc2cc1C(c1nnnn1Cc1ccccc1)N1CCCc2ccccc21)OCO3 (configuration not stated) | 16* | 1% | -8% | 44* | 0% | -31%
CC(C)c1ccc(/C=C/C(=O)NC(=S)NN2CCOCC2)cc1 | 17* | -5% | 5% | 15 | . | -6%
CCn1nnc2cc(C(=O)Nc3ccc(Br)cc3F)ccc21 | . | . | -3% | . | . | 2%
CN(C1=C(NC(=O)c2ccc(Cl)cc2)C(=O)c2ccccc2C1=O)c1ccccc1 | 20* | -25% | -14% | 50* | ? | -25%
CC(C)Oc1cc(O)c2c(=O)c(-c3ccc(O)cc3)coc2c1 | 30* | 1% | -2% | 82* | -2% | -1%
O=C(O)CC1c2ccccc2S(=O)(=O)N1Cc1ccccc1 (configuration not stated) | -1 | 7% | -8% | -9 | 7% | 40%
SMILES | CHX counter | LmPK inhibitor | TbPYK inhibitor | Shiga inhibitor | FBPA Giardia inh | Sm TGR inh
O=c1c(CN2CCN(Cc3ccccc3)CC2)coc2ccc(Cl)cc12 | 18 | 1% | -2% | 28 | -1% | 7.1µM*
COCCOC(=O)c1c(C)oc2ccc(OS(C)(=O)=O)cc12 | 21* | -1% | 1% | 18 | 5% | 6%[57.1 µM]
CCOc1ccc(C(=O)/C=C/c2ccc(SC)cc2)cc1 | 19 | -6% | -1% | 2 | -8% | -6%
O=C(Nc1ccc(F)c(Cl)c1)C1CCN(S(=O)(=O)c2ccc3[nH]c(=O)ccc3c2)CC1 | . | . | 0% | . | . | 5%
CCOC(CNCc1cc(C)c2[nH]c3ccccc3c2c1C)OCC | . | . | -10% | . | . | .
CCc1nc2c(OCc3ccccc3)cccn2c1N(C)C(C)=O | . | . | -9% | . | . | .
Cn1ncc(Cl)c1C(=O)Nc1ccncc1 | -1 | 5% | 2% | -3 | 4% | -9%
CCCCn1nnnc1SCC(=O)c1ccc(C)c(C)c1 | 38* | 1% | 5% | 19 | 3% | 0%
Cc1cc(NC(c2cccnc2)c2ccc3cccnc3c2O)no1 (configuration not stated) | -4 | 3% | 26% | -10 | -3% | 0%
Cc1onc(-c2ccccc2)c1C(=O)Nc1nc(-c2ccccc2)cs1 | 31* | 0% | -11% | 96* | -4% | 14%
Cc1nc2ccc(C(=O)Nc3cccc(OCC(=O)N(C)C)c3)cn2c1N(C)CC1CCCCC1 | . | . | 4% | . | . | .
O=C(c1cnn(-c2cccc(F)c2)c1)c1ccccc1O | 24* | 0% | 0% | 100* | 13% | 3%
c1ccc(CNC2=NCCC2)nc1 | -2 | 2% | 2% | 1 | -1% | 4%
CN1CCN(Cc2c(O)ccc3cc(-c4ccccc4)c(=O)oc23)CC1 | . | . | -3% | . | . | -12%
COC(=O)c1ccc2nc(NC(=O)C3CCCCC3)sc2c1 | 24* | 3% | 8% | 18 | 3% | 0%
Cc1ccc(CNC(=O)Cc2csc3ccccc23)cc1 | . | . | 1% | . | . | 3%
C=C(C)CSc1nnc([C@@H]2CCCN2)o1 | -2 | -8% | 3% | 8 | -13% | 0%
CSc1nc2c(c(=O)n1-c1ccc(F)cc1)SCC2 | -1 | -1% | -15% | -2 | -3% | -10%
COC(=O)CCC(=O)OC1(C)C(=O)C=C2C=C(c3ccc(C#N)cc3)OC=C2C1=O (configuration not stated) | . | . | . | . | 3% | .
CCOc1ccc2oc(C(=O)OCC(=O)NC3CCCCC3)c(C)c2c1 | . | . | 1% | . | . | -33%
COc1ccc(NC(=O)c2cccc([N+](=O)[O-])c2)cc1 | 59* | -4% | -1% | 76* | -18% | 6%
Cc1cc(=O)oc2cc(NC(=O)c3ccccc3Cl)ccc12 | 40* | -1% | 3% | 86* | . | -9%
COc1cc(C(=O)Nc2nc(C)c(Cc3ccc4c(c3)OCO4)s2)cc(OC)c1OC | 0 | 4% | -28% | 10 | -1% | 7%
